# Test results published in the supplement of paper PMC10037445.
# The full ranking holds about 2,900 compounds; the median of “NF-kB SEAP reporter activity, fold change vs agonist alone” is about 0.99, and the highest 2% start at about 2.6. The sample holds the highest values, similar compounds and a random draw of the others, so the mix is not that of the screen.
# What was measured:
# RAW-Dual [1] = experiment: NF-kB SEAP reporter activity, fold change vs agonist alone; higher = enhanced NF-kB activity
# Procedure, shortened: (§1)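 Cytotoxic wells were those whose IncuCyte confluency was below 70% of agonist controls in both mask sets. The cells were RAW-Dual macrophages at 50,000 cells/well in DMEM on 384-well plates, dosed with 50 nL of library stock by pin tool, stimulated with a PRR agonist 1 h later, and kept at 37 °C, 5% CO2 for 20 hours. IRF and NF-κB reporter activity, as fold change over agonist-alone wells, came from supernatant read by QuantiLuc luminescence and QuantiBlue absorbance, respectively.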
# RAW-Dual [2] = experiment: NF-kB SEAP reporter activity, fold change vs agonist alone; cytotoxicity flag (confluency mask): not cytotoxic; higher = enhanced NF-kB activity
# Procedure, shortened: as §1
# RAW-Dual [3] = experiment: NF-kB SEAP reporter activity, fold change vs agonist alone; cytotoxicity flag (confluency mask): cytotoxic (confluency <70% of control); higher = enhanced NF-kB activity
# Procedure, shortened: as §1
# [4] = library stock concentration (final ~1000-fold dilution): 10 mM, cytotoxicity flag (confluency mask): not cytotoxic, agonist: Imiquimod (TLR7) […]
# [5] = library stock concentration (final ~1000-fold dilution): 10 mM, cytotoxicity flag (confluency mask): not cytotoxic, agonist: MPLA (TLR4) […]
# [6] = agonist: ODN 1826 (TLR9) 0.5 ug/mL
# [7] = agonist: Pam2CSK4 (TLR2/6) 0.1 ug/mL
# [8] = agonist: Pam3CSK4 (TLR2/1) 0.1 ug/mL
smiles,measurement,setting,value
NC(=O)c1ccc(OCCCN2CC3CCCC3C2)cc1 (stereo unspecified),NF-kB SEAP reporter activity,RAW-Dual [1]; [4],0.844
same,NF-kB SEAP reporter activity,RAW-Dual [1]; [5],1.05
N=C(N)c1ccc(OCCCCCOc2ccc(C(=N)N)cc2)cc1.O=S(=O)(O)CCO.O=S(=O)(O)CCO,NF-kB SEAP reporter activity,RAW-Dual [1]; [4],1.39
same,NF-kB SEAP reporter activity,RAW-Dual [1]; [5],1.89
N=C(N)c1ccc(OCCCCCOc2ccc(C(=N)N)cc2)cc1.O=S(=O)(O)CCO.O=S(=O)(O)CCO (library stock concentration (final ~1000-fold dilution): 10 mM),NF-kB SEAP reporter activity,RAW-Dual [2]; agonist: LPS (TLR4) 0.1 ug/mL,3.88
same,NF-kB SEAP reporter activity,RAW-Dual [2]; [6],1.22
same,NF-kB SEAP reporter activity,RAW-Dual [2]; [7],0.758
same,NF-kB SEAP reporter activity,RAW-Dual [2]; [8],1.06
NC(=O)c1ccc(OCCCN2CC3CCCC3C2)cc1 (stereo unspecified) (library stock concentration (final ~1000-fold dilution): 10 mM),NF-kB SEAP reporter activity,RAW-Dual [2]; agonist: LPS (TLR4) 0.1 ug/mL,0.976
same,NF-kB SEAP reporter activity,RAW-Dual [2]; [6],0.696
same,NF-kB SEAP reporter activity,RAW-Dual [2]; [7],0.926
same,NF-kB SEAP reporter activity,RAW-Dual [2]; [8],1.14
COCCc1ccc(OCC(O)CNC(C)C)cc1.COCCc1ccc(OCC(O)CNC(C)C)cc1.O=C(O)CCC(=O)O (stereo unspecified) (library stock concentration (final ~1000-fold dilution): 10 mM),NF-kB SEAP reporter activity,RAW-Dual [2]; agonist: LPS (TLR4) 0.1 ug/mL,1.32
same,NF-kB SEAP reporter activity,RAW-Dual [2]; [6],0.801
same,NF-kB SEAP reporter activity,RAW-Dual [2]; [7],0.839
same,NF-kB SEAP reporter activity,RAW-Dual [2]; [8],0.868
COCCc1ccc(OCC(O)CNC(C)C)cc1.COCCc1ccc(OCC(O)CNC(C)C)cc1.O=C(O)CCC(=O)O (stereo unspecified),NF-kB SEAP reporter activity,RAW-Dual [1]; [5],1.03
NC1(C(=O)NC(CCO)c2ccc(Cl)cc2)CCN(c2ncnc3[nH]ccc23)CC1 (stereo unspecified) (library stock concentration (final ~1000-fold dilution): 10 mM),NF-kB SEAP reporter activity,RAW-Dual [2]; agonist: LPS (TLR4) 0.1 ug/mL,0.9
same,NF-kB SEAP reporter activity,RAW-Dual [2]; [6],1.06
same,NF-kB SEAP reporter activity,RAW-Dual [2]; [7],0.974
same,NF-kB SEAP reporter activity,RAW-Dual [2]; [8],0.723
NC1(C(=O)NC(CCO)c2ccc(Cl)cc2)CCN(c2ncnc3[nH]ccc23)CC1 (stereo unspecified),NF-kB SEAP reporter activity,RAW-Dual [1]; [4],0.829
same,NF-kB SEAP reporter activity,RAW-Dual [1]; [5],0.793
O=C1N=C(O)CN1N=Cc1ccc(-c2ccc([N+](=O)[O-])cc2)o1,NF-kB SEAP reporter activity,RAW-Dual [1]; [5],1.03
O=C1N=C(O)CN1N=Cc1ccc(-c2ccc([N+](=O)[O-])cc2)o1 (library stock concentration (final ~1000-fold dilution): 10 mM),NF-kB SEAP reporter activity,RAW-Dual [2]; agonist: LPS (TLR4) 0.1 ug/mL,1.06
same,NF-kB SEAP reporter activity,RAW-Dual [2]; [6],0.843
same,NF-kB SEAP reporter activity,RAW-Dual [2]; [7],0.877
same,NF-kB SEAP reporter activity,RAW-Dual [2]; [8],0.756
c1cncc(CN2CCC(n3ncc4c(N5CCOCC5)nc(-c5ccc6[nH]ccc6c5)nc43)CC2)c1 (library stock concentration (final ~1000-fold dilution): 10 mM),NF-kB SEAP reporter activity,RAW-Dual [2]; agonist: LPS (TLR4) 0.1 ug/mL,2.91
same,NF-kB SEAP reporter activity,RAW-Dual [2]; [6],0.951
same,NF-kB SEAP reporter activity,RAW-Dual [2]; [7],1.44
same,NF-kB SEAP reporter activity,RAW-Dual [2]; [8],0.777
CN1CCN(Cc2ccc(-c3cnc4[nH]cc(-c5ccc6[nH]ccc6c5)c4c3)cc2)CC1 (library stock concentration (final ~1000-fold dilution): 10 mM),NF-kB SEAP reporter activity,RAW-Dual [2]; agonist: LPS (TLR4) 0.1 ug/mL,0.216
same,NF-kB SEAP reporter activity,RAW-Dual [2]; [6],0.181
same,NF-kB SEAP reporter activity,RAW-Dual [2]; [7],0.0629
same,NF-kB SEAP reporter activity,RAW-Dual [2]; [8],0.138
c1cncc(CN2CCC(n3ncc4c(N5CCOCC5)nc(-c5ccc6[nH]ccc6c5)nc43)CC2)c1,NF-kB SEAP reporter activity,RAW-Dual [1]; [4],0.96
same,NF-kB SEAP reporter activity,RAW-Dual [1]; [5],0.899
CN1CCN(Cc2ccc(-c3cnc4[nH]cc(-c5ccc6[nH]ccc6c5)c4c3)cc2)CC1,NF-kB SEAP reporter activity,RAW-Dual [1]; [4],0.132
same,NF-kB SEAP reporter activity,RAW-Dual [1]; [5],0.242
COC(=O)Nc1ccc(-c2nc(N3CCOCC3)c3cnn(C4CCN(C(=O)OC)CC4)c3n2)cc1,NF-kB SEAP reporter activity,RAW-Dual [1]; [4],0.976
same,NF-kB SEAP reporter activity,RAW-Dual [1]; [5],0.895
COC(=O)Nc1ccc(-c2nc(N3CCOCC3)c3cnn(C4CCN(C(=O)OC)CC4)c3n2)cc1 (library stock concentration (final ~1000-fold dilution): 10 mM),NF-kB SEAP reporter activity,RAW-Dual [2]; agonist: LPS (TLR4) 0.1 ug/mL,0.888
same,NF-kB SEAP reporter activity,RAW-Dual [2]; [6],0.912
same,NF-kB SEAP reporter activity,RAW-Dual [2]; [7],0.867
same,NF-kB SEAP reporter activity,RAW-Dual [2]; [8],0.873
Cc1cnc(NC(=O)Nc2cc(Br)c(C)cc2OCC2CNCCO2)cn1 (stereo unspecified) (library stock concentration (final ~1000-fold dilution): 10 mM),NF-kB SEAP reporter activity,RAW-Dual [2]; agonist: LPS (TLR4) 0.1 ug/mL,0.68
same,NF-kB SEAP reporter activity,RAW-Dual [2]; [6],0.903
same,NF-kB SEAP reporter activity,RAW-Dual [2]; [7],0.51
same,NF-kB SEAP reporter activity,RAW-Dual [2]; [8],0.818
Cc1cnc(NC(=O)Nc2cc(Br)c(C)cc2OCC2CNCCO2)cn1 (stereo unspecified),NF-kB SEAP reporter activity,RAW-Dual [1]; [4],0.872
same,NF-kB SEAP reporter activity,RAW-Dual [1]; [5],0.946
CCC(N)CNc1ccnc(-c2cc(-c3cnn(C)c3)ccc2O)n1.Cl.Cl (stereo unspecified) (library stock concentration (final ~1000-fold dilution): 10 mM),NF-kB SEAP reporter activity,RAW-Dual [3]; agonist: LPS (TLR4) 0.1 ug/mL,0.267
same,NF-kB SEAP reporter activity,RAW-Dual [3]; [6],0.195
same,NF-kB SEAP reporter activity,RAW-Dual [3]; [7],0.0684
same,NF-kB SEAP reporter activity,RAW-Dual [3]; [8],0.127
CCC(N)CNc1ccnc(-c2cc(-c3cnn(C)c3)ccc2O)n1.Cl.Cl (stereo unspecified),NF-kB SEAP reporter activity,"RAW-Dual [1]; library stock concentration (final ~1000-fold dilution): 10 mM, cytotoxicity flag (confluency mask): cytotoxic (confluency <70% of control), agonist: Imiquimod (TLR7) […]",0.144
same,NF-kB SEAP reporter activity,"RAW-Dual [1]; library stock concentration (final ~1000-fold dilution): 10 mM, cytotoxicity flag (confluency mask): cytotoxic (confluency <70% of control), agonist: MPLA (TLR4) […]",0.254
N=C(N)NCCCCC1NC(=O)CCSSCC(C(N)=O)NC(=O)C2CCCN2C(=O)C(Cc2c[nH]c3ccccc23)NC(=O)C(CC(=O)O)NC(=O)CNC1=O (stereo unspecified) (library stock concentration (final ~1000-fold dilution): 10 mM water),NF-kB SEAP reporter activity,RAW-Dual [2]; agonist: LPS (TLR4) 0.1 ug/mL,1.2
same,NF-kB SEAP reporter activity,RAW-Dual [2]; [6],1.15
same,NF-kB SEAP reporter activity,RAW-Dual [2]; [7],1.24
same,NF-kB SEAP reporter activity,RAW-Dual [2]; [8],1.06
N=C(N)NCCCCC1NC(=O)CCSSCC(C(N)=O)NC(=O)C2CCCN2C(=O)C(Cc2c[nH]c3ccccc23)NC(=O)C(CC(=O)O)NC(=O)CNC1=O (stereo unspecified),NF-kB SEAP reporter activity,"RAW-Dual [1]; library stock concentration (final ~1000-fold dilution): 10 mM water, cytotoxicity flag (confluency mask): not cytotoxic, agonist: Imiquimod (TLR7) […]",0.957
same,NF-kB SEAP reporter activity,"RAW-Dual [1]; library stock concentration (final ~1000-fold dilution): 10 mM water, cytotoxicity flag (confluency mask): not cytotoxic, agonist: MPLA (TLR4) […]",1.11
O=c1cc(N2CCOCC2)oc2c(-c3ccc4c(c3)OCCO4)csc12 (library stock concentration (final ~1000-fold dilution): 10 mM),NF-kB SEAP reporter activity,RAW-Dual [2]; agonist: LPS (TLR4) 0.1 ug/mL,6.86
same,NF-kB SEAP reporter activity,RAW-Dual [2]; [6],2.26
same,NF-kB SEAP reporter activity,RAW-Dual [2]; [7],0.957
same,NF-kB SEAP reporter activity,RAW-Dual [2]; [8],2.84
O=c1cc(N2CCOCC2)oc2c(-c3ccc4c(c3)OCCO4)csc12,NF-kB SEAP reporter activity,RAW-Dual [1]; [4],1.57
same,NF-kB SEAP reporter activity,RAW-Dual [1]; [5],2.36
CC(Nc1cc(F)cc(F)c1)c1cc(C(=O)N(C)C)cc2c(=O)cc(N3CCOCC3)oc12 (stereo unspecified) (library stock concentration (final ~1000-fold dilution): 10 mM),NF-kB SEAP reporter activity,RAW-Dual [2]; agonist: LPS (TLR4) 0.1 ug/mL,1.67
same,NF-kB SEAP reporter activity,RAW-Dual [2]; [6],1.01
same,NF-kB SEAP reporter activity,RAW-Dual [2]; [7],1.02
same,NF-kB SEAP reporter activity,RAW-Dual [2]; [8],1.13
CC(Nc1cc(F)cc(F)c1)c1cc(C(=O)N(C)C)cc2c(=O)cc(N3CCOCC3)oc12 (stereo unspecified),NF-kB SEAP reporter activity,RAW-Dual [1]; [4],0.569
same,NF-kB SEAP reporter activity,RAW-Dual [1]; [5],1.21
